# Source: PubChem (The Scripps Research Institute Molecular Screening Center)
# Only some compounds are listed: those with a hit (about 2.3% of all), similar ones and a draw of the others.
# CHRM1 PAM: human M1 muscarinic receptor positive allosteric modulators, primary screen, CHO-K1 cells, Fluo-8 calcium fluorescence, 1536-well. Muscarinic acetylcholine receptor M1 (Homo sapiens), P11229. CHO-K1 hM1, ACh EC20; 0% = ACh EC20, 100% = maximal ACh. activation, % at 3 µM. actives 0.088% (n = 360,000). AID 588819, 2011; in the data active = activation above about 19%, passing the limit was not always enough
# Target sequence (P11229 whole entry, looked up): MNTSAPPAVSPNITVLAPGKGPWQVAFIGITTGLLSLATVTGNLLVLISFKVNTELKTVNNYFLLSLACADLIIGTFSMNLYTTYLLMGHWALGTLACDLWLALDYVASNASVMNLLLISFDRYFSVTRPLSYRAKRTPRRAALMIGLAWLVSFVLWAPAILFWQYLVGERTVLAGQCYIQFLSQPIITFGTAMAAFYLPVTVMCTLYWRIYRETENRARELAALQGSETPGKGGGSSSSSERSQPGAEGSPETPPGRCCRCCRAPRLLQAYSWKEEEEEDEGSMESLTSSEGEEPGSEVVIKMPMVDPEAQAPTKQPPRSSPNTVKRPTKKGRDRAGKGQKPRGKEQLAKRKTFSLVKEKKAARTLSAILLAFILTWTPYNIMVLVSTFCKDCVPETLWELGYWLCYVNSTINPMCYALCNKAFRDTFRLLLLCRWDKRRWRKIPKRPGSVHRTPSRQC
# CHO-K1 Ca PAM: nonselective calcium activators in parental CHO-K1 cells, primary screen, counter-screen for M1 PAM project, cell-based, Fluo-8 calcium fluorescence, full deck, 1536-well | ATP EC20; 0% at ATP EC20, 100% at ATP max | activation, % at 3 µM | actives 0.02% (n = 360,000);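 active = activation above the run cutoff, the mean activation of all test compounds plus 3 SD, cut at about 40% in these data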;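 also: peak over basal fluorescence ratio in a 140 s read after ATP addition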
# CHRM1 agonist: human M1 muscarinic receptor agonists, primary screen, Fluo-8 calcium fluorescence, CHO-K1 cells, HTS | CHO-K1 hM1, agonist mode; 0% DMSO, 100% acetylcholine EC100 | actives 0.33% (n = 360,000) | activation, % at 3 µM | Muscarinic acetylcholine receptor M1 (Homo sapiens), P11229;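 active = activation above the run's mean compound activation plus 3 SD, cut at about 16% in these data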;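 also: peak over basal fluorescence ratio within a 140 s kinetic read after compound addition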
# CHRM1 antagonist: human M1 muscarinic receptor antagonists, primary screen, CHO-K1 cells, Fluo-8 calcium fluorescence, 1536-well. Muscarinic acetylcholine receptor M1 (Homo sapiens), P11229. CHO-K1 hM1, ACh EC80 antagonist. inhibition, % at 3 µM. actives 1.3% (n = 360,000);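 active = percent inhibition above its own plate's cutoff, namely the mean of that plate's compound wells plus 3 SD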;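 also: peak over basal fluorescence ratio during 140 s after agonist addition; 0% = ACh EC80 plus DMSO and 100% = DMSO alone without agonist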
# CHO-K1 Ca antag: M1 antagonist counterscreen hit in parental CHO-K1 cells. ATP-induced calcium, Fluo-8 fluorescence. inhibition, % at 3 µM. actives 0.6% (n = 360,000). AID 602250;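 active = inhibition above a per-plate cutoff, the plate's mean sample inhibition plus 3 SD, cut at about 24% in these data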;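 also: 0% = DMSO plus EC80 ATP and 100% = DMSO alone without ATP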
# M1 ag parental: counter-screen for M1 agonists: effect in parental CHO-K1 cells; Fluo-8 calcium fluorescence; scaled to maximal ATP response, vehicle zero; activation, % at 3 µM; actives 0.48% (n = 360,000); AID 602248, 2012; in the data active = activation above about 15%;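 also: untransfected CHO-K1 host cells lacking M1 receptor as counterscreen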
# An asterisk follows results filed as active; . = not tested or not shown.
SMILES,CHRM1 PAM,CHO-K1 Ca PAM,CHRM1 agonist,CHRM1 antagonist,CHO-K1 Ca antag,M1 ag parental
COc1ccc(C(=O)/C=C/c2ccccc2)c(OC)c1,2.3,13.3,-3.3,-4.1,-1.6,-0.4
CC(C)CN1Cc2ccccc2Oc2cc(Br)ccc2S1(=O)=O,16.0,40.7*,29.4*,-11.4,-13.7,4.8
Cc1ccc(S(=O)(=O)N2CCC(C(=O)N/N=C/c3ccncc3)CC2)cc1,1.5,-8.4,-3.8,-1.8,24.5*,-1.0
CCN1C(=O)[C@@H]2[C@H](C1=O)[C@@H]1C(=O)Nc3ccccc3C(=O)N1[C@@H]2c1cccc(Cl)c1,-3.3,1.9,-4.3,1.9,-1.2,0.4
O=c1c2cn(Cc3ccccc3)c3ccccc3c-2nn1Cc1ccc(F)cc1Cl,30.7*,-2.2,20.1*,-9.1,-9.2,0.5
CC(C)C(C(=O)Nc1ccncc1)c1ccc(Cl)cc1 (centres undefined),3.9,7.9,8.8,-0.7,2.8,16.7*
CCCS(=O)(=O)NC(=O)C1(C)CCN(C(=O)c2ccccc2Br)C1 (centres undefined),26.6*,15.5,3.1,-26.8,1.5,0.3
Cc1ccc(C)c(CN2C(=O)CSc3ccc(C(=O)NCCN4CCOCC4)cc32)c1,0.2,11.6,-9.6,-5.5,-12.0,1.4
C=CCN(CC=C)C(=O)C1c2ccccc2Oc2ccccc21,-10.1,19.2,-7.3,12.9,-13.5,-0.5
NNC(=O)c1ccc(CN2C(=O)c3cccc4cccc2c34)cc1,14.9,13.8,33.5*,-12.0,-4.7,0.7
CC(C)N(C)c1ncnc2c1ncn2[C@H]1CN(Cc2ccc(F)cc2)C[C@@H](CO)O1,-0.3,-3.0,1.1,5.5,-5.1,1.2
c1cn2c(-c3ccoc3)cncc2n1,0.7,4.4,-4.1,-2.6,-8.0,1.0
CC(C)c1ccc(/C=C2\SC(=O)N(CC(=O)NC3CCS(=O)(=O)C3)C2=O)cc1 (centres undefined),-6.4,-7.3,1.2,20.2,-1.5,8.0
O=C(CSc1ccc2nnc(CCNC(=O)c3ccccc3)n2n1)NCc1ccc(F)cc1,1.2,-13.6,-2.9,-6.0,2.6,0.1
COCCNC(=O)C1(C)CCCN(C(=O)c2cc(F)cc(F)c2)C1 (centres undefined),4.8,9.6,-2.1,-5.5,-12.9,0.6
Cc1nc(SCC(=O)NC2CCS(=O)(=O)C2)c2c3c(sc2n1)CCC3 (centres undefined),8.2,9.3,-3.4,-12.3,-9.8,0.8
Cc1ccc([N+](=O)[O-])cc1NC(=O)C[n+]1ccccc1,6.3,12.4,-5.5,-10.3,-9.9,0.5
COc1ccc(/C=C2\SC(=O)NC2=S)cc1OC,-9.2,11.5,7.0,15.0,11.2,20.9*
COc1cc(OC)c(NC(=O)CCNC(=O)Cn2cnc3ccccc3c2=O)cc1Cl,25.6*,-1.4,3.1,-36.2,16.0,0.0
CC(C)N(C)c1ncnc2c1ncn2[C@H]1CN(Cc2cccs2)C[C@@H](CO)O1,11.2,19.1,0.6,-24.1,-21.6,1.1
CC1=[N+](C)N(c2ccccc2)C(=O)C1N=C/C=C/c1ccccc1 (centres undefined),-26.0,9.2,-7.1,98.9*,-5.0,0.9
CC(=O)c1ccc(N2CCN(c3ccccc3O)CC2)c([N+](=O)[O-])c1,-25.0,-6.9,0.1,37.0*,13.6,19.0*
Nc1nc(N)c2cc([N+](=O)[O-])ccc2n1,5.3,21.8,1.2,-12.4,-20.6,1.0
COc1ncnc2c1ncn2CCCN1CCN(Cc2cccc3ccccc23)CC1,-7.0,25.3,-4.9,-1.8,-10.7,1.7
CN(Cc1ccccc1Cl)C(=O)CCNC(=O)c1ccco1,11.1,13.6,0.2,-14.4,-11.9,1.4
SMILES,CHRM1 PAM,CHO-K1 Ca PAM,CHRM1 agonist,CHRM1 antagonist,CHO-K1 Ca antag,M1 ag parental
Cc1cccc(C(=O)NN2C(=O)C3C(c4ccccc4)C=CC(c4ccccc4)C3C2=O)c1 (centres undefined),-22.0,15.5,3.4,89.1*,1.2,1.8
O=c1c2ccccc2cnn1Cc1nnc(-c2cccs2)o1,13.3,-2.9,-3.6,-11.9,-14.5,1.6
O=C1CC(c2cccs2)CC(O)=C1C=NCCN1CCNCC1 (centres undefined),-8.0,4.7,17.1*,32.2*,-14.4,0.4
CC(C)Nc1nc(Nc2ccc(C#N)cc2)c2sccc2n1,-7.3,-8.6,-5.3,-3.0,-0.1,3.6
CC(C)[C@H](NC(=O)[C@H](CCCN=C(N)N)NC(=O)NC(Cc1ccccc1)C(=O)O)C(=O)NC(C=O)CCCN=C(N)N (some centres undefined),-1.7,-5.9,-3.4,-13.7,26.8*,0.3
COc1ccc(NC(=O)COC(=O)c2cc(C)oc2C)c([N+](=O)[O-])c1,6.7,8.1,-5.1,-9.4,-3.4,5.3
O=C(CN(Cc1ccccc1)C(=O)CCC(=O)Nc1ccccn1)NCc1ccc(F)cc1,14.4,2.7,-0.5,-8.4,-14.3,4.3
Cc1ccccc1COC(=O)CCCC1=NS(=O)(=O)c2ccccc2N1,-7.9,17.0,22.7*,-2.7,-9.2,13.4
COc1ccccc1Cc1c(C2CCCCC2)nc2c3ccccc3ccn12,.,5.6,.,.,-6.8,-0.1
COc1ccc(C(=O)NCCNc2ccccc2[N+](=O)[O-])cc1,4.7,7.5,-5.0,-7.0,-12.4,1.1
CN(C)CCCN(C(=O)c1ccco1)c1nc2ccc(F)cc2s1,-5.3,14.5,17.5*,18.1,11.0,0.1
CCN(CC1CCCN(CCc2cccc(F)c2)C1)C(=O)c1ccc(CSC)o1 (centres undefined),-24.0,0.3,-6.8,60.8*,2.4,0.5
O=C(NCCN1CCCCC1)/C(=C/c1ccco1)NC(=O)c1ccccc1,31.2*,15.2,-1.8,-27.8,-18.0,0.1
COc1ccc(C(=O)NCCSCc2ccccc2C)cc1,2.7,-8.3,-2.9,3.3,30.4*,-0.1
C#CCOCCOCCOCCNc1nc(N2CCN(C(=O)CCCCCCCCCCNC(=O)[C@@H](CCC(=O)O)n3cc(CCCCCN)nn3)CC2)nc(N2CCN(C(=O)CCCCCCCCCCNC(=O)[C@H]([C@@H](C)CC)n3cc(CCCCCN)nn3)CC2)n1,-13.0,9.9,18.3*,11.5,-14.8,1.6
COc1ccc(CNC(=O)CCNC(=O)C2CCN(S(=O)(=O)c3ccc(OC)cc3)CC2)cc1,26.9*,15.6,0.6,-32.9,-12.7,0.2
Cc1noc(C)c1COc1ccc(C(=O)Nc2cccnc2)cc1,-25.6,1.9,-7.8,70.6*,-11.5,0.8
C[C@@H](NC(=O)Cn1cnc2c(OCc3ccccc3)ncnc21)c1cccc2ccccc12,19.8,9.6,33.3*,-13.3,-11.3,2.3
COc1ccc(S(=O)(=O)N2CCC(C(=O)NCCC(=O)NC3CC3)CC2)cc1,11.4,-13.7,1.1,-19.3,14.4,-0.2
COc1ccc(CN(C(C)=O)c2cc(C)c([N+](=O)[O-])cc2OC)cc1OC,-2.6,20.3,0.4,4.6,-12.4,1.0
